Measurements: PubChem BioAssay (NCATS)
Results filed as inconclusive are left out. Active and inactive are the calls of the source. The call rests on the fitted dose curve; in most records, active means well fitted inhibition curve with a large enough effect; inconclusive means small, poorly fitted or top-dose-only effect; inactive means no such curve, though single readings can be large or run the other way.

biological target: Tumor susceptibility gene 101 protein (Homo sapiens) (UniProt Q99816); assay: qHTS Assay for Iinhibitors of HIV-1 Budding by Blocking the Interaction of PTAP/TSG101: Hit Validation (AID 651600); conditions: PTAP peptide/TSG101 UEV interaction, biochemical assay; series mostly up to 57.5 µM; further: nearly all actives have a fitted effect of over 70% in size
Outline: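 FITC-PTAP peptide (50 nM final) binding to Tsg101 binding domain (10 uM final) was measured by polarization after 20 min at r.t. with compounds, in 10 mM HEPES pH 7.5 buffer with 0.15 M NaCl and 0.01% Tween 20.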
Potency means the concentration at half of the fitted maximal effect.

Tumor susceptibility gene 101 protein (Homo sapiens), sequence (Q99816 whole entry, looked up, the tested form may be a part): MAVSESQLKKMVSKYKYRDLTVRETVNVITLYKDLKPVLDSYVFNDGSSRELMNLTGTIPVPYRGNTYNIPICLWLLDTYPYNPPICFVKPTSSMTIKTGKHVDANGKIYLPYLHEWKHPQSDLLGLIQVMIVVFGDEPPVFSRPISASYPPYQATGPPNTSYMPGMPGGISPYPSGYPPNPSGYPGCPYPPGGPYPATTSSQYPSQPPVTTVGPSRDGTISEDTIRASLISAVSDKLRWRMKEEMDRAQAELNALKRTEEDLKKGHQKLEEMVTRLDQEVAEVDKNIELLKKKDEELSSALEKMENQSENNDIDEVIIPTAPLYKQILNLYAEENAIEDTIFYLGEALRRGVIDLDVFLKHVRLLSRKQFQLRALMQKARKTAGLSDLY

Potency, inactive:
Nc1ccc2c(c1)C/C(=C/c1ccco1)C2=O
CCCCn1c(SCC(=O)c2cc(OC)ccc2OC)nc2cc(S(N)(=O)=O)ccc21
Cc1ccc(C(=O)Nc2ccc(C(=O)O)cc2)cc1S(=O)(=O)NCc1ccccc1
CCN(CC)C(=O)[C@H]1CC(CC(=O)NCc2cccc(C(F)(F)F)c2)C(=O)N2CCc3c([nH]c4ccc(OC)cc34)[C@]12C (some centres not stated)
CC1CC(C)CN(C(=O)c2ccc3c(c2NCCO)C(=O)c2ccccc2C3=O)C1 (configuration not stated)
CCN(C(=O)c1sc2nc3n(c(=O)c2c1C)CCCC3)c1ccccc1F
CCOc1cc(/C=C(\C#N)c2nc(-c3cccs3)c(NC(C)=O)s2)ccc1O
Cc1ccc(N2C(=O)C3C(C(=O)c4ccccc4)=NN(c4ccccc4)C3C2=O)cc1 (configuration not stated)
COc1ccc(NC(=O)c2nc(-c3ccc(C)cc3)n3c2CCCCC3)cc1
CCCCC(=O)NC1=NC(=O)C(C)(C)S1
CCOc1ccc(NC(=O)c2ccc3c(c2)CCN3S(C)(=O)=O)cc1
CSc1c(C#N)c(N)nc2sc(C(=O)c3ccc(Cl)c(Cl)c3)c(N)c12

Potency, active:
c1ccc2[nH]c3cc4ncnc4cc3nc2c1 6.51 µM
COc1ccc(OC)c2cc3ccccc3cc12 32.6 µM
Clc1ccc(-c2nnc3sc(-c4ccc(Br)o4)nn23)cc1 4.61 µM
CC(C)c1cc(=O)oc2c3c4c(cc12)CCCN4CCC3 5.17 µM
CN1C(=O)NC(c2ccccc2[N+](=O)[O-])C2=C1CCCC2=O (configuration not stated) 16.3 µM
